PubChem BioAssay (NCATS)
Inconclusive results are not listed. Calls of active or inactive are those of the source. The call rests on the fitted dose curve; in most records, active means well fitted inhibition curve with a large enough effect; inconclusive means small, poorly fitted or top-dose-only effect; inactive means flat fitted curve, though single readings scatter.

Each compound was assayed on Zika virus NS2B-NS3 protease (assay: Primary screen GU AMC qHTS for Zika virus inhibitors (AID 1347154;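 further: 0% = no-inhibitor control and -100% = no-enzyme control; nearly all actives have a fitted effect of over 70% in size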)). Conditions: Zika NS2B-NS3 unlinked protease, AMC fluorogenic substrate; series mostly up to 54.1 µM; activity change, negative = inhibition: at the top concentration.
In short: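 Fluorogenic AMC-substrate cleavage by noncovalent NS2B-NS3 protease complex (25 nM, pH 8.0 Tris buffer with Tween 20) followed for 15 minutes at room temperature (~20% conversion). Percent inhibition from ex340/em450 signal change, fitted by 4-parameter Hill equation.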

Row | Compound | activity change, negative = inhibition
1 | Nc1nc(=O)n([C@H]2C[C@H](O)[C@@H](CO)O2)cc1F | 3.75% (inactive)
2 | CCOC(=O)N1CCN([N+]([O-])=NOc2ccc([N+](=O)[O-])cc2[N+](=O)[O-])CC1 | -6.15% (inactive)
3 | O=C(O)C=Cc1ccc(Cn2ccnc2)cc1 | -2.82% (inactive)
4 | c1cc(CN2CCCNCCNCCCNCC2)ccc1CN1CCCNCCNCCCNCC1 | 3.64% (inactive)
5 | Cc1cnn(C)c1C(=O)Nc1cc(Nc2ccc3c(C=Cc4ccccn4)n[nH]c3c2)ccc1F | 5.61% (inactive)
6 | N=c1ccn2c(n1)O[C@H]1[C@@H](O)[C@@H](CO)O[C@H]12 | 6.59% (inactive)
7 | C=C[C@@H]1CN2CCC1C[C@H]2[C@H](O)c1ccnc2ccc(OC)cc12 (some centres undefined) | -6.99% (inactive)
8 | C[C@H](O)[C@@H]1C(=O)N2C(C(=O)O)=C(S[C@@H]3CN[C@H](CNS(N)(=O)=O)C3)[C@@H](C)[C@@H]12 | 18.9% (inactive)
9 | O=C(c1ccc(F)cc1)N1CCC[C@H](c2nc(-c3ccc(F)cc3)no2)C1 | 6.17% (inactive)
10 | O=C(CN1C(=O)C2(CCCC2)NC[C@H]1c1cc(F)cc(F)c1)Nc1ccc2c(c1)C[C@@]1(C2)C(=O)Nc2ncccc21 | 2.16% (inactive)
11 | CN1C(C(=O)Nc2ccccn2)=C(O)c2sc(Cl)cc2S1(=O)=O | -6.17% (inactive)
12 | CC(C)(O)[C@H]1CC[C@@](C)([C@H]2[C@@H](O)C[C@@]3(C)[C@@H]4C[C@H](O[C@@H]5O[C@H](CO)[C@@H](O)[C@H](O)[C@@H]5O)[C@H]5C(C)(C)[C@@H](O[C@@H]6OC[C@@H](O)[C@H](O)[C@@H]6O)CC[C@@]56C[C@@]46CC[C@]23C)O1 | -13.9% (inactive)
13 | CC(=O)OCC(=O)[C@@]1(O)CC[C@H]2[C@@H]3CCC4=CC(=O)CC[C@]4(C)[C@@H]3C(=O)C[C@@]21C | 5.47% (inactive)
14 | OCc1ccccc1O[C@@H]1O[C@H](CO)[C@H](O)[C@H](O)[C@H]1O | 6.85% (inactive)
15 | COc1ccc(Nc2nccc(NCCO)n2)cc1 | -13.3% (inactive)
16 | CC(C)(O)CC[C@@H](O)[C@](C)(O)[C@H]1CC[C@@]2(O)C3=CC(=O)[C@@H]4C[C@@H](O)[C@@H](O)C[C@]4(C)[C@@H]3CC[C@]12C | 2.63% (inactive)
17 | CN(C)c1ccc2cc(C(=O)N[C@@H](CCCN=C(N)CCl)C(=O)NCc3ccccc3)ccc2c1 | 911% (inactive)
18 | O=C1c2cccc(O)c2C(=O)c2c(O)cc(CO)cc21 | -3.32% (inactive)
19 | OCC(O)C(O)C(O)CO (centres undefined) | 12.7% (inactive)
20 | CCc1c(O)cc(O)c(C(=O)c2ccc(OCCN3CCOCC3)c(OC)c2)c1CC(=O)N(CCOC)CCOC | -3.25% (inactive)

Row | Compound | activity change, negative = inhibition
21 | CCc1ccc(C(=O)Nc2cc(CN3CCN(C)CC3)cc(C(F)(F)F)c2)cc1C#Cc1cnc2ccnn2c1 | -7.67% (inactive)
22 | CCCCCCCCCCCCCCCC(=O)OC[C@@H](NC(=O)C(Cl)Cl)[C@H](O)c1ccc([N+](=O)[O-])cc1 | -8.72% (inactive)
23 | C[C@](Cc1c[nH]c2ccccc12)(NC(=O)OC1C2CC3CC(C2)CC1C3)C(=O)NC[C@H](NC(=O)CCC(=O)O)c1ccccc1 (some centres undefined) | -14.7% (inactive)
24 | CN(N=O)C(=O)N[C@H]1C(O)OC(CO)[C@@H](O)[C@H]1O (some centres undefined) | 8.04% (inactive)
25 | CC(=O)N[C@H]1[C@@H]([C@H](O)[C@H](O)CO)OC(C(=O)O)=C[C@@H]1N=C(N)N | 2.26% (inactive)
26 | CC(=CC(=O)Nc1ccccc1C(=O)O)c1ccc2ccccc2c1 | -21.2% (inactive)
27 | C[C@@H]1CC[C@@]2(OC1)OC1CC3C4CC=C5CC(O)CCC5(C)C4CCC3(C)C1[C@@H]2C (some centres undefined) | 9.39% (inactive)
28 | O=C(O)CCCCCC(=O)NN=C1CCCC1 | -1.69% (inactive)
29 | CON=C(C(=O)N[C@@H]1C(=O)N2C(C(=O)O)=C(Cn3ccc(=N)n3CCO)CS[C@H]12)c1csc(N)n1 | -1.01% (inactive)
30 | O=C(O)C(=O)Nc1cccc(C2=NN=N[N]2)c1 | -2.58% (inactive)
31 | C[C@@H]1C(=O)O[C@H]2CC34[C@H]5C[C@@H](C(C)(C)C)C36[C@H](OC(=O)[C@@H]6O)O[C@@]4(C(=O)O5)[C@]21O (some centres undefined) | 16.7% (inactive)
32 | Cc1cc(-c2nnc3n2CCCCC3)c(C)n1-c1ccccc1 | -3.36% (inactive)
33 | COc1ccnc2[nH]cc(C(=O)C(=O)N3CCN(C(=O)c4ccccc4)C[C@@H]3C)c12 | 4.44% (inactive)
34 | CN1CCCN(C(=O)c2cccc(-c3ccc(C=C4C(=O)Nc5ccc(Cl)cc54)o3)c2)CC1 | -11.2% (inactive)
35 | COc1cc2c(Nc3ccc(Cl)c(Cl)c3F)ncnc2cc1OCC1C[C@@H]2CN(C)C[C@H]2C1 | -1.3% (inactive)
36 | NC(=O)N1CCC(CC(=O)N2CCC([C@H]3c4ncc(Br)cc4CCc4cc(Cl)cc(Br)c43)CC2)CC1 | -7.77% (inactive)
37 | N#CC(=C(N)Sc1ccc(N)cc1)c1ccccc1C(F)(F)F | -2.86% (inactive)
38 | O=c1[nH]c(=O)n([C@H]2C[C@@H](O)[C@@H](CO)O2)cc1F | 6.03% (inactive)
39 | CN(C)CC[C@H](c1ccc(Cl)cc1)c1ccccn1 | -10.9% (inactive)
